HCMV inh: qHTS Assay for inhibitors of the human cytomegalovirus (HCMV) | activity change, negative = inhibition, % at 57.5 µM | HFF cells, HCMV-luciferase reporter, 72 h; hits give low values | hit rate 4.5% among 410,000; in the data active = activity change below about -60%; inconclusive = no clear call, values can overlap the other calls; inactive = above about -39%
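Two compound doses tested in HFFs infected with HCMV-luciferase, MOI 1 PFU/cell, 72 h at 37C. Lysate luminescence read with OneGlo; data normalized against buffer-only and 10uM Salinomycin inhibitor controls.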
VACV Venus inh: qHTS for Stage-Specific Inhibitors of Vaccinia Orthopoxvirus: Venus Reporter Primary qHTS; Vaccinia virus Venus reporter expression, fluorescence; Potency, µM (doses to about 36.5 µM), without a hit: at the top dose activity change, negative = inhibition, most hits filed as inhibitors; hit rate 0.46% among 330,000; calls by dose curve; tested in A549 cells; note: potency is the fitted concentration of half-maximal effect; nearly all actives have a fitted effect of over 30% in size
MARV entry inh: qHTS for inhibitors of binding or entry into cells for Marburg Virus. Marburg virus pseudotyped entry inhibition, cell reporter. Potency, µM (series often up to 37.8 µM), for the others: top-dose activity change, negative = inhibition, hits mostly inhibitors. hit rate 1.8% among 300,000; calls by dose curve; tested in HEK293 cells; note: potency is the fitted concentration of half-maximal effect
FMDV antiviral: High Throughput Screening for Foot and Mouth Disease Virus Antivirals; FMDV antiviral cell-based qHTS; Potency, µM (titrated, usually from 57.9 µM), inactives show top-dose activity change, negative = inhibition, most hits filed as inhibitors; hit rate 1.2% among 410,000; AID 1159524, 2015; calls by dose curve; tested in HEK293T cells; note: read-out not given here; potency is the fitted concentration of half-maximal effect; nearly all actives have a fitted effect of over 45% in size
Lassa entry inh: qHTS for Inhibitors of binding or entry into cells for Lassa Virus | Potency, µM (doses to about 37.9 µM), without a hit: at the highest dose activity change, negative = inhibition, usual class: inhibitors | Lassa virus pseudotype entry inhibition, cell reporter | hit rate 1.2% among 300,000; calls by dose curve; tested in HEK293 cells; note: potency is the fitted concentration of half-maximal effect; nearly all actives have a fitted effect of over 50% in size
VACV mCherry inh: qHTS for Stage-Specific Inhibitors of Vaccinia Orthopoxvirus: mCherry Reporter Primary qHTS | Vaccinia virus mCherry reporter infection, fluorescence | Potency, µM (titrated, usually from 36.5 µM), without a hit: top-dose activity change, negative = inhibition, most hits filed as inhibitors | hit rate 0.63% among 310,000; calls by dose curve; tested in A549 cells; note: potency is the fitted concentration of half-maximal effect; nearly all actives have a fitted effect of over 35% in size
* hit, by the source's call; [ ] = another dose, or the depositor's remark. In the library only some 6.5% were active in any assay of this set; here they are far more common. % is set by controls: 0 for no effect and ±100 for the full control effect.

O=C(Nc1ccc(Nc2ccccc2)cc1)c1ccco1 was read as HCMV inh -64*, VACV Venus inh -13%, MARV entry inh inconclusive, FMDV antiviral 31%, Lassa entry inh -26% and VACV mCherry inh -19%.
For Cc1cc2nc(C)n(CCCNC(=O)Nc3cccc4ccccc34)c2cc1C the results were HCMV inh -80*, MARV entry inh -13%, FMDV antiviral -23% and Lassa entry inh inconclusive.
For COc1ccc([C@@H]2[C@@H](O)[C@H](O)[C@@H](C)N2C)cc1OC the results were FMDV antiviral -12%.
COc1ccc(N2CCN(C(=O)CN(CCc3ccccc3)S(C)(=O)=O)CC2)cc1 was read as HCMV inh -24, VACV Venus inh inconclusive, MARV entry inh inconclusive, Lassa entry inh inconclusive and VACV mCherry inh 1.8µM*.
Screening O=C1C=C(Nc2ccc(F)cc2)c2ccccc2C1=O returned HCMV inh 34, VACV Venus inh -17%, MARV entry inh inconclusive, FMDV antiviral inconclusive, Lassa entry inh inconclusive and VACV mCherry inh inconclusive.
Screening Cc1cc(NC(=O)CSc2nnc(C3COc4ccccc4O3)n2C)no1 (centres undefined) returned HCMV inh -78*, VACV Venus inh -8%, MARV entry inh 8%[46.1 µM], FMDV antiviral 14%, Lassa entry inh -6% and VACV mCherry inh -5%.
`COc1ccc(N2C(=O)CN(Cc3ccc(OC)c(OC)c3)C2=S)cc1` gave HCMV inh -81*, VACV Venus inh -5%, MARV entry inh -8%[46.1 µM], FMDV antiviral -21%, Lassa entry inh inconclusive and VACV mCherry inh inactive.
Cn1c2c(c(=O)n(C)c1=O)C(C(F)(F)F)(C(F)(F)F)N=C(CCC1CCCCC1)N2 was read as HCMV inh -103*, VACV Venus inh inconclusive, MARV entry inh 11µM*, FMDV antiviral 14µM*, Lassa entry inh 2.6µM* and VACV mCherry inh inconclusive.
Screening O=c1cc(-c2ccccc2Cl)oc2c(NS(=O)(=O)c3cc(Cl)cc(Cl)c3O)ccc(O)c12 returned VACV Venus inh 13µM*, MARV entry inh -2%, FMDV antiviral inconclusive, Lassa entry inh -5% and VACV mCherry inh inconclusive.
`CCN(c1ccc(C)cc1)S(=O)(=O)c1nnc(NC(=O)c2ccco2)s1` gave HCMV inh -6, VACV Venus inh -10%, MARV entry inh -17%[46.1 µM], FMDV antiviral 14%, Lassa entry inh -24%[46.1 µM] and VACV mCherry inh -9%.
For CC1=NN(c2ccccc2)C(=O)C1C(=S)SC1CC(=O)NC1=O (centres undefined) the results were HCMV inh -88*, VACV Venus inh -9%, FMDV antiviral 22% and VACV mCherry inh inactive.
CCN(c1ccccc1)S(=O)(=O)c1ccc(N2CCN(c3ccc(O)cc3)CC2)nc1 was read as HCMV inh inconclusive, VACV Venus inh -28%, MARV entry inh inconclusive, FMDV antiviral inconclusive, Lassa entry inh 7.9µM* and VACV mCherry inh -22%.
CCC1CCCCN1C(=O)CSc1nc2ncccc2[nH]1 (centres undefined) was read as HCMV inh -2 and FMDV antiviral 1%.
Cc1ccc(/C=C/C(=O)c2ccccc2O)cc1 was read as HCMV inh 9, VACV Venus inh -15%, MARV entry inh inconclusive, FMDV antiviral -18%, Lassa entry inh 19% and VACV mCherry inh -2%.
Screening O=C(Nc1ccccc1)c1nc[nH]c1C(=O)O returned HCMV inh -19, VACV Venus inh -10%[7.34 µM], MARV entry inh inconclusive, FMDV antiviral -2%, Lassa entry inh 12%[46.1 µM] and VACV mCherry inh -12%[7.34 µM].
Screening COc1ccc(S(=O)(=O)NC(=O)C2(C)CCN2C(=O)Cc2ccc(C(C)(C)C)cc2)cc1 (centres undefined) returned HCMV inh -23, VACV Venus inh 2%, FMDV antiviral -7% and VACV mCherry inh 5%.
For CCOc1ccc(NC(=O)Nc2cccn(Cc3ccccc3)c2=O)cc1 the results were HCMV inh -84*, VACV Venus inh inconclusive, MARV entry inh -20%[46.1 µM], FMDV antiviral inconclusive, Lassa entry inh inconclusive and VACV mCherry inh inconclusive.
Cc1ccc(-c2csc3nc[nH]c(=S)c23)cc1 was read as HCMV inh inconclusive, VACV Venus inh -27%, MARV entry inh -29%, FMDV antiviral -28%, Lassa entry inh -2% and VACV mCherry inh -10%.
`Cc1nc(CC(=O)NCC2Cc3cc(F)cc(-c4ccc(F)c(C)c4)c3O2)cs1` (centres undefined) gave VACV Venus inh -4%, FMDV antiviral -5% and VACV mCherry inh -10%.
Screening COc1ccccc1C(=O)NCc1nc2cccnc2n1Cc1ccc(F)cc1 returned HCMV inh -20, VACV Venus inh -5%, FMDV antiviral -15%, Lassa entry inh -10%[46.1 µM] and VACV mCherry inh -5%.
COc1cccc(-c2ccc3c(N)c(C(=O)NCc4ccc(Cl)cc4)sc3n2)c1 was read as HCMV inh -24, VACV Venus inh -23%, MARV entry inh -14%[46.1 µM], FMDV antiviral -4%, Lassa entry inh 7.9µM* and VACV mCherry inh inconclusive.
`Cc1ccc(OCCCCCCN2CCNCC2)c(Br)c1` gave HCMV inh -63*, VACV Venus inh -26%, MARV entry inh 13µM*, FMDV antiviral -19%, Lassa entry inh inconclusive and VACV mCherry inh -12%.
`CCc1nc2ccc(C(=O)N3CCN(C(=O)c4ccco4)CC3)cn2c1N(C)CCC(C)C` gave HCMV inh -10, VACV Venus inh 0%, FMDV antiviral -23% and VACV mCherry inh 29%.
`CCCOc1ccc2cc(-c3ccccn3)c(=O)oc2c1` gave HCMV inh -77*, VACV Venus inh -18%, MARV entry inh 1.8µM*, FMDV antiviral 10µM*, Lassa entry inh 2.8µM* and VACV mCherry inh inactive.
Screening O=C(NCc1ccccn1)Nc1cc(Cl)cc(Cl)c1 returned HCMV inh -24 and FMDV antiviral 2%.
`O=C(C[n+]1ccc(C(=O)c2ccccc2)cc1)Nc1ccccc1OC(F)F` gave HCMV inh 0, VACV Venus inh -5%, MARV entry inh -14%[46.1 µM], FMDV antiviral -14%, Lassa entry inh -2%[46.1 µM] and VACV mCherry inh -26%.
For O=C(NCc1nnnn1-c1ccc(F)c(F)c1)C(=O)c1c[nH]c2ccccc12 the results were HCMV inh -13, VACV Venus inh -11%, MARV entry inh 7%, FMDV antiviral -18%, Lassa entry inh -16% and VACV mCherry inh -18%.
Screening COc1ccc(C2CC(=O)CCN2S(=O)(=O)c2ccc(F)cc2)cc1 (centres undefined) returned HCMV inh -10.

Bioassay records (PubChem BioAssay)
